The nature of assay [1]: P. berghei load reduction in hepatocytes – cell-based, HepG2, luciferase luminescence, HepG2 viability, primary screen (AID 624349; in the data active = parasite load remaining mostly below about 12%, no sharp cut-off; inactive = mostly above about 10%;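 note: 100% = mean of DMSO negative control wells on the same plate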). The settings on record: P. berghei liver stage in HepG2, luciferase luminescence, concentration not given here; parasite load remaining: stronger effect = lower value; viability: measured here: HepG2 viability without parasites.
Assay [2] can be described thus: Wnt pathway potentiators raising nuclear beta-catenin – imaging, WNT3A-conditioned medium, mouse C2C12, NPC library, primary screen (AID 1117326; in the data active = nuclear beta-catenin stimulation mostly above about 4.2%, no sharp cut-off; inactive = mostly below about 10%). The settings on record: stronger effect = higher value.
The nature of assay [3]: stimulators of insulin release from INS-1E, primary screen, cell-based, 5 mM glucose, NPC library (AID 1117329;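 active = compound raises insulin release from rat beta cells at 5 mM glucose, no numeric limit stated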). As to conditions: rat INS-1E insulin secretion, at 10 µM, stronger effect = higher value.
Assay [4] in a line: growth inhibition of GSK3B-pretreated HCT116 cells – cell-based, CellTiter-Glo, 0.2 to 20 µM (AID 1117336;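 active = compounds lowering colon cancer cell viability after pretreatment blocking the GSK3B kinase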). As to conditions: HCT116 viability after GSK3B inhibitor, at 20 µM, stronger effect = higher value. A general note: Cellular ATP, detected with luciferase, serves as a proxy for viable cell number.
Assay [5] can be described thus: inhibition of endothelial tube formation, primary screen, imaging, VEGF stimulated, CD31 staining, tube area, NPC library (AID 1117340;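 active = compound that reduces growth-factor-driven endothelial tube area in a mixed cell culture, no cutoff stated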). The settings on record: VEGF-stimulated ADSC/ECFC co-culture, at 10 µM, stronger effect = higher value.
A short description of assay [6]: GLP1 release stimulators, primary, NCI-H716, NPC library (AID 1117341;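 active = compound raises GLP1 secretion from the human gut endocrine cells, with no numeric limit stated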). The settings on record: NCI-H716 cells, at 10 µM, stronger effect = higher value.
Assay [7] is described as follows: HCT116 colon cancer cell growth inhibition, primary screen, CellTiter-Glo luminescence, NPC library (AID 1117342;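 active = compounds that lower survival of HCT116 colon cancer cells in the luminescence readout, no numeric limit stated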). As to conditions: at 20 µM (top of the series).
A short description of assay [8]: reduced SW480 viability measured with CellTiter-Glo, NPC library, primary (AID 1117343;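 active = compounds that lower viability of the colon cancer cells in the luminescence readout, with no numeric limit stated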). The settings on record: CellTiter-Glo luminescence; at 20 µM (top of the series) unless noted.
Assay [9] is described as follows: NPC library primary testing for decreased DLD-1 cell viability via CellTiter-Glo (AID 1117346;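 active = compounds that lower survival of DLD-1 colon cancer cells in the luminescence readout, no cutoff given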). The settings on record: DLD-1 viability, CellTiter-Glo luminescence; at 20 µM (top of the series).
For assay [10], the system named is Aerobactin synthetase IucA (Klebsiella pneumoniae). Description: inhibition of K. pneumoniae IucA enzyme – biochemical, Tocris library, absorbance (AID 1345561; call rule not given here;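 note: 100% = enzyme without compound and 0% = no enzyme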). The settings on record: purified IucA enzyme assay, absorbance (OD) read-out; stronger effect = lower value;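 tested at 8 µM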.
Assay [11] is described as follows: viability loss with induced miR-34 in A549 – imaging, A549 dox-inducible miR-34, nuclei and caspase counts, primary screen (AID 1347080). As to conditions: A549 miR-34 inducible, Hoechst nuclei count, 48 h.
Assay [12] in a line: MELAS cybrid and Rieske KO viability enhancers – cell-based, MELAS cybrids, Rieske KO mouse fibroblasts, CellTiter-Glo, primary screen (AID 1508586;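 active = mean z-score across replicates of 1.96 or higher in either the MELAS or the Rieske mutant cell line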;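 note: z relative to plate mean and SD of compound and empty wells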). The settings on record: low glucose.
A short description of assay [13]: galactose survival enhancers in mitochondrial complex I cybrids – cell-based, galactose medium, ATP luminescence, primary screen (AID 1645843;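 active = z-score of at least 1.8 in each of two replicates, scored against plate mean and spread of sample wells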;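 note: positive z means more ATP and so rescue of galactose-driven cybrid death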). The settings on record: complex I mutant cybrid cells, 72 h, stronger effect = higher value.
The nature of assay [14]: viability loss in pontine glioma line – cell-based, SU-DIPG-XIII, MIPE4.0, CellTiter-Glo, qHTS, dose response (AID 1347061; cut-off not given, nearly all actives have AC50 up to about 37 µM;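 note: cells exposed to compound for 48 hours before readout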). As to conditions: CellTiter-Glo ATP luminescence.
The nature of assay [15]: viability loss in pontine glioma line – cell-based, SU-DIPG-IV, MIPE4.0, CellTiter-Glo, qHTS, dose response (AID 1347063; cut-off not given, nearly all actives have AC50 up to about 30 µM;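 note: compound exposure lasted 48 hours before the viability readout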). As to conditions: CellTiter-Glo ATP luminescence.
Assay [16] can be described thus: growth inhibition of DIPG cells – cell-based, MIPE5.0 library, qHTS (AID 1347068; cut-off not given, nearly all actives have IC50 up to about 30 µM). As to conditions: SU-DIPG-XXV viability. Background: qHTS replaces the single test concentration by a dilution series.
Setting [17] is: stronger effect = lower value, cell number ratio, induced over uninduced.
[18] abbreviates: measured here: relative caspase fold change +Dox/-Dox.
[19] abbreviates: measured here: total cells with miR-34 induction, stronger effect = lower value.
Where [20] appears, read: measured here: total cells without miR-34 induction.

Molecules are shown by their SMILES. “And” between values parts separate entries of the source, which are not always exact repeats. Equal entries are not always repeated. Records with an inconclusive call do not appear. The source made the active and inactive calls.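 Rule for the calls, unless noted: active = compounds whose cell count with miR-34 switched on is under 0.7 times the count with it off; inactive = the rest.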

We go through 5 compounds from PubChem BioAssay.

On to `Cc1ccc2c(c1)c1c3n2CCNC3CCC1` (centres undefined), for which the parasite load remaining in assay [1] was 192% (inactive). Moreover, the viability (commonly a read-out of living cells in per cent, often relative to untreated cells) in [1] came out at 76.9%. The nuclear beta-catenin stimulation in assay [2] (at 10 µM) was 3% (inactive); in assay [2] (stimulation, at 2 µM), 2%. Besides, the insulin secretion stimulation in [3] is 0.5% (inactive). Moreover, the viability decrease in assay [4] was -63.6% (inactive). For the same compound, the tube area decrease in assay [5] was 18.5% (inactive). In assay [6], the GLP1 secretion stimulation was 11.2% (inactive). In assay [7], the inhibition of viability was 44% (inactive). Moreover, the viability decrease (inhibition) in assay [8] is 73.4% (active); in assay [9], 29.4% (inactive). Besides, the remaining activity (commonly the signal under treatment as a percentage of the control signal) in assay [10] is 98.7% (inactive). The fold change in [11] (setting [17]) was 0.931 (inactive) and 0.909 (inactive); in [11] (setting [18]), 0.816 and 0.659. In addition, the cell count in assay [11] (setting [19]) is 8540 and 8100; in assay [11] (setting [20]) it was 9170 and 8920. Besides, the z-score was 0.468 (inactive) in assay [12] (MELAS cybrid survival, CellTiter-Glo 48 h, stronger effect = higher value); -0.847 in assay [12] (Rieske KO mouse fibroblast survival, CellTiter-Glo 72 h); -0.41 (inactive) in assay [13].

With `C[C@@H](CN1CC(=O)NC(=O)C1)N1CC(=O)NC(=O)C1`, the nuclear beta-catenin stimulation in [2] (at 10 µM) is 9.7% (inactive); in [2] (stimulation, at 2 µM) it was 13.9%. For the same compound, the insulin secretion stimulation in assay [3] is 5.3% (inactive). The viability decrease in assay [4] was 70.9% (active). In assay [5], the tube area decrease is 37.9% (inactive). Also, in [6], the GLP1 secretion stimulation was -2.7% (inactive). For the same compound, in assay [7], the inhibition of viability is 62% (active). Also, the viability decrease (inhibition) in assay [8] was 53.1% (active); in [9], 47.2% (inactive). In addition, the remaining activity in assay [10] was 106% (inactive). For the same compound, the result in assay [14], in assay [15] and in assay [16] was inactive. For the same compound, the figures for the fold change in [11] (setting [17]) and in assay [11] (setting [18]) were 0.977 (inactive) and 1.07, respectively. The cell count in assay [11] (setting [19]) was determined as 8720; in assay [11] (setting [20]), 8920. For the same compound, the z-score in [13] is 0.075 (inactive).

Regarding `CCn1ccnc1CC1COc2ccccc2O1` (centres undefined), the nuclear beta-catenin stimulation in [2] (at 10 µM) is 1.8% (inactive); in [2] (stimulation, at 2 µM), 0.3%. Further, the insulin secretion stimulation in [3] is -3.2% (inactive). Also, the viability decrease in assay [4] was -16.7% (inactive). In addition, the tube area decrease in assay [5] is -3.6% (inactive). The GLP1 secretion stimulation in [6] is 0% (inactive). In addition, the inhibition of viability in assay [7] was 1.63% (inactive). Besides, the viability decrease (inhibition) in [8] was 7.7% (inactive); in assay [9], -5.9% (inactive). Also, in assay [10], the remaining activity was 82.4% (inactive). Further, the fold change in assay [11] (setting [17]) is 1.08 (inactive) and 0.969 (inactive); in assay [11] (setting [18]) it was 1.15 and 0.987. The cell count in [11] (setting [19]) was 10600 and 8940; in assay [11] (setting [20]) it was 9870 and 9220. Also, the z-score in assay [13] is 0.675 (inactive) and 1.33 (inactive).

As to `Cc1cc(C)c(/C=C2\C(=O)Nc3ccccc32)[nH]1`, in assay [1], the parasite load remaining was 27.2% (inactive). In assay [1], the viability is 69.7%. For the same compound, the nuclear beta-catenin stimulation in [2] (at 10 µM) was 9.9% (inactive); in assay [2] (stimulation, at 2 µM) it was 0.7%. For the same compound, in assay [3], the insulin secretion stimulation was -0.8% (inactive). Besides, in assay [4], the viability decrease was 20.1% (inactive). Further, the tube area decrease in [5] is 99.7% (active). Further, in assay [6], the GLP1 secretion stimulation was 12.8% (inactive). Moreover, the inhibition of viability in [7] was -18.7% (inactive). The viability decrease (inhibition) in assay [8] was 48.7% (inactive); in [9], 37.2% (inactive). The remaining activity in assay [10] is 104% (inactive). The fold change in assay [11] (setting [17]) was 1.05 (inactive) and 0.921 (inactive) and 0.87 (inactive); in [11] (setting [18]), 0.773 and 1.14 and 1.43. For the same compound, the cell count was 4600 and 5070 and 6640 in [11] (setting [19]); 4380 and 5510 and 7630 in assay [11] (setting [20]). The z-score in [13] was 0.06 (inactive) and 0.095 (inactive).

Turning to `CN1CC(=O)N/C1=N/C(=O)Nc1cccc(Cl)c1`, the nuclear beta-catenin stimulation in assay [2] (at 10 µM) was 0.5% (inactive); in [2] (stimulation, at 2 µM) it was -0.6%. Moreover, the insulin secretion stimulation in assay [3] is -2.5% (inactive). For the same compound, the viability decrease in assay [4] was -6.65% (inactive). The tube area decrease in assay [5] is -5.1% (inactive). Further, the GLP1 secretion stimulation in assay [6] was 4.2% (inactive). Further, in assay [7], the inhibition of viability is -16.7% (inactive). Also, the viability decrease (inhibition) in assay [8] was 45.2% (inactive); in [9], 3.8% (inactive). Also, the remaining activity in [10] was 109% (inactive). Besides, the fold change in [11] (setting [17]) was 0.899 (inactive); in assay [11] (setting [18]), 1.49. In addition, the cell count amounted to 8750 in assay [11] (setting [19]) and 9740 in assay [11] (setting [20]). For the same compound, the z-score in [13] was 0.46 (inactive).
